From PubChem BioAssay
In the library only some 11% were active in any assay of this set; here they are far more common.
PNC assembly inh: blocks assembly of the perinucleolar compartment; PC3M PTB-GFP, PNC prevalence imaging, 16 h; active compounds read low; activity change (PNC), negative = inhibition, % at 10 µM; 140,000 compounds, 3.1% hits;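 active means readout at or below -70, meaning at least 70% loss of cells showing the perinucleolar compartment, a nuclear body marking cancer cells; inconclusive means readout between -30 and a set limit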;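 further: plate controls were DMSO wells for no effect and camptothecin positive control wells for full effect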
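Read-out is percentage of cells bearing a perinucleolar compartment, from automated 20x imaging of fixed, Hoechst-stained PC3M PTB-GFP cells. Cells were seeded 4 h, then exposed 16 h to compound (23 nl of library stock) in duplicate plates.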
ALOX12 inhib: blocks human 12-lipoxygenase activity; purified 12-hLO, xylenol orange hydroperoxide absorbance; Potency, µM (highest dose often 57.1 µM), for inactives: at the highest dose activity change, negative = inhibition, hits mostly inhibitors; 150,000 compounds, 0.12% hits; further: potency means the concentration at half of the fitted maximal effect; nearly all actives have a fitted effect of over 55% in size
Target sequence (P18054 whole entry, looked up): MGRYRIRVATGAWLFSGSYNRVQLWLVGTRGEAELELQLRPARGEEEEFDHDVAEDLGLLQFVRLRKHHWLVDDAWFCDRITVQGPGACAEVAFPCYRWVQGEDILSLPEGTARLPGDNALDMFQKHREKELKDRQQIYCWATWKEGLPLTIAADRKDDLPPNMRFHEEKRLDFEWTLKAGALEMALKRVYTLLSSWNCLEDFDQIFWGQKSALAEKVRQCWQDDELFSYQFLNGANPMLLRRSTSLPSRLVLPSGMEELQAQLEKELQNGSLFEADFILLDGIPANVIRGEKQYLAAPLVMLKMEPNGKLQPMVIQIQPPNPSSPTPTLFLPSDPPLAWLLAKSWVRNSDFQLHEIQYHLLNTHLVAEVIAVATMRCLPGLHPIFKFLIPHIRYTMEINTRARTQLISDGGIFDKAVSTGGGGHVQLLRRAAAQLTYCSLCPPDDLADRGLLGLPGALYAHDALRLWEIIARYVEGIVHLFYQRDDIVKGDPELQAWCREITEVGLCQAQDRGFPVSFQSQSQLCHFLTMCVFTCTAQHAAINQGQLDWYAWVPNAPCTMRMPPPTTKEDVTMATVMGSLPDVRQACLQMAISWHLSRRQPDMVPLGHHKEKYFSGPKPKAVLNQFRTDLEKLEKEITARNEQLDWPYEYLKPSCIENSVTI
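Xylenol orange chromogenic assay: hydroperoxide from 12hLO oxidises Fe(II), giving red-shifted Fe(III)-XO absorbance. Conditions: 150 nM enzyme, 40 uM arachidonic acid, 25 mM Hepes pH 7.0, 0.01% Triton X-100, 30 min, room temperature.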
HPGD block: HPGD (human) dehydrogenase inhibition | P15428 | purified HPGD, NADH fluorescence kinetic, PGE2 substrate | Potency, µM, inactives show top-dose activity change, negative = inhibition, usual class: inhibitors | 150,000 compounds, 4.3% hits; active means well fitted inhibition curve with a large enough effect, not every such curve was filed as active; inconclusive means small, poorly fitted or top-dose-only effect, or another doubt; inactive means no such curve, though single readings can be large or run the other way; further: potency means the concentration at half of the fitted maximal effect
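20 nM HPGD preincubated 15 min at room temperature with compound in 50 mM Tris-HCl pH 8, 0.01% Tween 20. Started with 1 mM NAD+ and 30 uM prostaglandin E2; NADH fluorescence (360/450 nm) read 5 times over 30-s intervals, last minus first.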
ALDH1A1 block: blocks purified human ALDH1A1 activity; 220,000 compounds, 7.3% hits; P00352; Potency, µM (top dose mostly 75.3 µM), for the others: top-dose activity, negative = inhibition, hits mostly inhibitors; Purified ALDH1A1, NADH fluorescence, propionaldehyde substrate; active means well fitted inhibition curve with a large enough effect, not every such curve was filed as active; inconclusive means small, poorly fitted or top-dose-only effect, or another doubt; inactive means no such curve, though single readings can be large or run the other way;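 further: potency means the concentration at half of the fitted maximal effect; plate controls were no enzyme wells and a reference inhibitor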
IMPase Li inh: cell-permeable IMPase inhibitors with lithium potentiation; 210,000 compounds, 0.35% hits; CHO-M1 cells, IP1 TR-FRET (IP-One), carbachol + lithium; Potency, µM (doses to about 59.4 µM), inactives show top-dose activity, negative = IMPase inhibition, most hits filed as inhibitors;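 further: IP1 builds up when IMPase is blocked and the TR-FRET signal falls; potency means the concentration at half of the fitted maximal effect; plate controls were basal vehicle for no effect and high inhibitor control for full effect; nearly all actives have a fitted effect of over 50% in size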
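IP1 accumulation measured by competitive TR-FRET in lysed CHO-M1 cells after 30 min compound exposure at 37C, with a small lithium addition to potentiate weak responses. Hill-equation AC50 from ratio and donor-channel data.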
IMPase cell inh: membrane-permeable compound that blocks inositol monophosphatase; AID 901; P97697; inhibition (IP1 accumulation), % at 46.1 µM; CHO-M1 cells, IP1 accumulation, HTRF TR-FRET ratio; 120,000 tested, under 10 active; active means well fitted curve in the direction sought with a large enough effect in the signal ratio, not every such curve was filed as active; inconclusive means small, poorly fitted or top-dose-only effect, or a change in a side signal; inactive means no such curve, though single readings can be large or run the other way; the % refers to the signal ratio;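 further: cells stimulated with carbachol in lithium chloride buffer; plate controls were DMSO basal wells for no effect and reference inhibitor wells for full effect; higher means more IMPase inhibition seen as more IP1 and lower FRET ratio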
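Cellular IMPase inhibition is scored as a rise in cytosolic IP1, detected by competitive TR-FRET between d2-labelled IP1 and a europium anti-IP1 antibody. M1-expressing CHO cells were stimulated with carbachol for 30 min at 37C, with lithium (50 mM LiCl) present in the buffer.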
Numbers without * were called inactive; [ ] = dose if it differs, or a comment. Unless noted, the call rests on the fitted dose curve; in most records, active means well fitted curve in the direction sought with a large enough effect; inconclusive means small, poorly fitted or top-dose-only effect, or another doubt; inactive means no such curve, though single readings can be large; an effect the other way counts as inactive or inconclusive. Unless noted, on the % scale 0 is the no-effect control and ±100 the full control effect.

What do the screens show for `O=C(NC(=S)Nc1ccc2[nH]ncc2c1)c1ccccc1`?
PNC assembly inh: inconclusive; ALOX12 inhib: inconclusive; HPGD block: inconclusive; ALDH1A1 block: 10µM*; IMPase Li inh: 13%[38.3 µM]; IMPase cell inh: 1

Results for CC(C)C(OC(=O)c1nsc(Cl)c1Cl)C(=O)NCc1ccc2c(c1)OCO2 (configuration not stated) ?
PNC assembly inh: -23; ALOX12 inhib: -1%; HPGD block: 2.2µM*; ALDH1A1 block: -5%; IMPase Li inh: 0%[38.3 µM]; IMPase cell inh: -1

What do the screens show for `CC(NC(=O)C1CCC1)c1ccc2c(c1)OCO2` (configuration not stated)?
PNC assembly inh: 28; ALOX12 inhib: -3%; HPGD block: 20µM*; ALDH1A1 block: 9%; IMPase Li inh: 17%[38.3 µM]; IMPase cell inh: 2

How did CCCc1cc(C(=O)Nc2ccccc2SC)no1 do in these assays?
PNC assembly inh: 24; ALOX12 inhib: -4%; HPGD block: 22µM*; ALDH1A1 block: inconclusive; IMPase Li inh: 55%[38.3 µM]; IMPase cell inh: 12

How did CN(C)c1ccc(-c2nccc(Nc3ccc(F)cc3)n2)cc1 do in these assays?
ALDH1A1 block: inconclusive; IMPase Li inh: 6%

What do the screens show for `CCn1c2ccccc2c2cc(CN3CCN(Cc4ccccc4Cl)CC3)ccc21`?
IMPase cell inh: 0

How did CCc1ccc(S(=O)(=O)/N=C2\C=CC(=O)c3ccccc32)cc1 do in these assays?
ALDH1A1 block: inconclusive; IMPase Li inh: 4%

What do the screens show for `COc1cccc(NC(=O)CSc2nc3c(c(-c4ccco4)c2C#N)CCCC3)c1`?
PNC assembly inh: 30; ALOX12 inhib: 5%; HPGD block: -21%; ALDH1A1 block: inconclusive; IMPase Li inh: 11µM*; IMPase cell inh: 3

How did Nc1ncnc2c1ncn2[C@@H]1O[C@H](COP(=O)(O)O)[C@@H](O)[C@@H]1O do in these assays?
ALOX12 inhib: 0%[25.6 µM]; HPGD block: -11%; ALDH1A1 block: 13%[20.9 µM]; IMPase Li inh: 1%; IMPase cell inh: -9[20.6 µM]

Results for O=C(Cc1ccc2c(c1)OCCO2)c1c(O)cc(O)cc1O ?
PNC assembly inh: 2; ALOX12 inhib: -16%; HPGD block: 20µM*; ALDH1A1 block: inconclusive; IMPase Li inh: 16%[38.3 µM]; IMPase cell inh: 5

Results for Cc1cc2oc(C(=O)Nc3ccc(S(N)(=O)=O)cc3)c(C)c2cc1Cl ?
ALDH1A1 block: 4%; IMPase Li inh: 4%

What do the screens show for `CCCCOc1ccc(C(=O)N/C(=C\c2ccc(Br)cc2)C(=O)NC2CCCCC2)cc1`?
IMPase cell inh: -5

What do the screens show for `COC(=O)CC1c2ccccc2C(Cc2ccc3c(c2)OCO3)=C(C)N1C(=O)OC` (configuration not stated)?
ALOX12 inhib: -6%[11.4 µM]; HPGD block: -7%; ALDH1A1 block: 4%; IMPase Li inh: 7%

How did O=C(COc1cccc(Br)c1)N/N=C1\CCSC1 do in these assays?
ALDH1A1 block: 4.5µM*; IMPase Li inh: 14%

How did CCOC(=O)c1ccc(NS(=O)(=O)c2cc(-c3nnnn3C(C)C)ccc2OC)cc1 do in these assays?
PNC assembly inh: 1; ALOX12 inhib: 0%; HPGD block: -22%; ALDH1A1 block: 2.8µM*; IMPase Li inh: -12%[38.3 µM]; IMPase cell inh: inconclusive

Results for O=C(CSc1nc2[nH]ncc2c(=O)[nH]1)c1ccc(Cl)cc1 ?
ALDH1A1 block: 2.5µM*; IMPase Li inh: inconclusive

Results for CCCC(=O)Nc1ccc(NC(=S)NC(=O)c2cccs2)cc1 ?
ALDH1A1 block: -8%; IMPase Li inh: 9%

Results for Cc1cc(-c2nnc(CCC(=O)N3CCN(Cc4cccc(F)c4)CC3)o2)c(C)o1 ?
ALDH1A1 block: 28µM*; IMPase Li inh: 5%
